Results: PubChem BioAssay (Tox21)
A number with no mark means an inactive call. Active and inactive are the calls of the source. Calls follow the shape of the full dose curve.

test: G protein-coupled receptor (GPCR) small molecule agonists, calcium flux assay: HEK293 wild type cell line counter screen (AID 1920065); conditions: HEK293 WT calcium flux, fluorescence, agonist mode; series mostly up to 57.6 µM; activation: at the top concentration
From the text: U.S. Tox21 Program National Center for Advancing Translational Sciences [NCATS] Division of Preclinical Innovation [DPI] U.S. Environmental Protection Agency [EPA] National Institutes of Environmental Health Sciences [NIEHS] National Toxicology Program [NTP] U.S. Food and Drug Administration [FDA] Assay overview: The increased intracellular calcium release that occurred upon G protein-coupled receptor (GPCR) activation led to the frequent use of calcium flux assays to detect GPCR activation. For the purpose of studying and screening compounds that may activate GPCR, receptor-overexpressing models were typically generated using Hek293 wild-type (WT) cells. In order to eliminate the compounds that may have induced calcium release for non-specific activation, a counter-assay utilizing calcium flux on Hek293 WT cells was performed. The data were formulated in order to serve as a control for any calcium flux detection utilizing Hek293 cells with either GPCR overexpression or gene modification. The procurement of Hek293 WT cells from ATCC. Fluorescence intensity can be utilized to determine the activation of the compound in a calcium flux assay. As a counter control, this cell line was utilized to screen the Tox21 10K compound library.
Assay Protocol Summary: Hek293 cells were dispensed at 1500cells/4uL/well in 1536-well black wall/clear bottom plates using a multidrop dispenser. After the assay plates were incubated at a 37 C/5% CO2 incubator for 18 hours, 4 uL of Calcium Dye Solution was added to each well. The plates were incubated at 37 C for 1 hour. For agonist mode, 23 nL of compounds dissolved in DMSO, positive control (ATP) or DMSO only was transferred to the assay plate by a pin tool station. The fluorescence intensity in the plates was measured using FDSS 7000EX kinetic plate reader with a filter set of Ex/Em=480/540 for 3 min at 1 sec intervals. Each test compound was measured at 15 concentrations and in triplicates.
% is scaled to controls: 0 for no effect and ±100 for the full control effect.

Row | Compound | activation | Potency
1 | O=C(O)Cc1cc(I)c(Oc2cc(I)c(O)c(I)c2)c(I)c1 | -0.336% [at 26.5 µM] | 
2 | C=CC(C)=CCC=C(C)C | -1.29% | 
3 | Brc1ccccc1-c1ccccc1 | 1.72% | 
4 | CN(C)CC[C@@H](c1ccc(Br)cc1)c1ccccn1 | 0.93% [at 26.5 µM] | 
5 | CCC(=O)OCCc1ccccc1 | 0.117% | 
6 | CCCCCCCCCCOC(=O)c1ccccc1C(=O)OCCCCCCCC | 1.48% | 
7 | O=C(O)c1cn(C2CC2)c2cc(N3CCNCC3)c(F)cc2c1=O | 0.252% [at 26.5 µM] | 
8 | C=C(C)[C@@H]1CC=C(C)C(=O)C1 | 0.557% | 
9 | CC1CN(c2ccccc2)NC1=O (stereo not given) | -1.77% | 
10 | c1cc(N(CC2CO2)CC2CO2)ccc1OCC1CO1 (stereo not given) |  | inactive
11 | CCCCN1C[C@H](O)[C@@H](O)[C@H](O)[C@H]1CO | 0.175% [at 26.5 µM] | 
12 | COC(=O)Nc1nc2ccc(C(=O)c3cccs3)cc2[nH]1 | -0.477% [at 26.5 µM] | 
13 | C/C(C=O)=C\c1ccccc1 | 1.12% | 
14 | Cc1[nH]cnc1C[C@H]1CCc2c(C)c3ccccc3n2C1=O | -0.602% | 
15 | CN(C)CCOC(c1ccccc1)c1ccccc1 (tested in a mixture with another compound) | 0.0901% | 
16 | CC(=O)Nc1ccc(O)cc1 |  | inactive
17 | OCCN1CCN(CC/C=C2/c3ccccc3Sc3ccc(C(F)(F)F)cc32)CC1 | -0.175% [at 26.5 µM] | 
18 | CCCCCC(C)OC(=O)COc1ccc(Cl)c2cccnc12 (stereo not given) | -0.0332% | 
19 | CCc1cccc2c(CCO)c[nH]c12 | -0.729% [at 26.5 µM] | 
20 | CC1CN(c2cc3c(cc2F)c(=O)c(C(=O)O)cn3-c2ccc(F)cc2F)CCN1 (stereo not given) | 0.9% [at 5.23 µM] | 

Row | Compound | activation | Potency
21 | COC(=O)NCCC[Si](OC)(OC)OC | 0.0546% | 
22 | CNC(=S)NN | 0.0933% | 
23 | Cc1ccc(C(C)C)cc2c(C)ccc1-2 | 0.304% [at 26.5 µM] | 
24 | C=C(C)C(=O)OCCOCCOC(=O)C(=C)C | -1.19% | 
25 | CN(C)c1ccc(N=Nc2ccccc2C(=O)O)cc1 | -4.45% | 
26 | COc1cc2ncnc(Nc3ccc(F)c(Cl)c3)c2cc1OCCCN1CCOCC1 | 0.0078% [at 26.5 µM] | 
27 | CC(C)=CCNc1ncnc2c1ncn2[C@@H]1O[C@H](CO)[C@@H](O)[C@H]1O | 1.19% [at 26.5 µM] | 
28 | CCCCCCCC/C=C/CCCCCCCC1=NCCN1CCO | 0.139% | 
29 | CCC(C)c1cc(C(C)(C)C)c(O)c(C(C)(C)C)c1 (stereo not given) | 0.115% | 
30 | CCCC(=O)OC(C)(C)Cc1ccccc1 | 0.0869% | 
31 | O=P(c1ccccc1)(c1ccccc1)c1ccccc1 | -1.46% | 
32 | COc1nc(C)nc(Cl)c1NC1=NCCN1 | -0.486% [at 26.5 µM] | 
33 | O=C1CCc2cc(OCCCCc3nnnn3C3CCCCC3)ccc2N1 | 0.545% [at 26.5 µM] | 
34 | O[C@@H](c1cc(C(F)(F)F)nc2c(C(F)(F)F)cccc12)[C@H]1CCCCN1 | 18.9% [at 26.5 µM] | 
35 | C=Cc1c(C)c2cc3[nH]c(cc4nc(cc5nc(cc1[nH]2)C(C)=C5CCC(=O)O)C(CCC(=O)O)=C4C)c(C)c3C=C | -0.055% [at 26.5 µM] | 
36 | C=C(C)CS(=O)(=O)O | -0.324% | 
37 | Cc1ccc(Cl)cc1N | -0.813% | 
38 | CC(=O)OC(OC(C)=O)c1ccc([N+](=O)[O-])o1 | -0.22% | 
39 | CNCCC(Oc1ccc(C(F)(F)F)cc1)c1ccccc1 (stereo not given) |  | inactive
40 | O=C=NCC1CCCC(CN=C=O)C1 (stereo not given) | 0.388% | 
